# Screening results (PubChem)
# NPC1 prom act: activators of NPC1 promoter. 320,000 compounds, 2.4% hits. Potency, µM (highest dose often 9.22 µM), inactives show at the top dose activation, hits mostly activators. Huh7 NPC1 promoter luciferase reporter, 24 h; further: % of control where 0% means no effect; nearly all actives have a fitted effect of over 60% in size
#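 Luminescence read-out of NPC1 promoter-driven luciferase in stably transfected Huh7 cells; compounds delivered in DMSO and left 24 h at 37C, 5% CO2, qHTS titration format.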
# SMN2 splice enh: enhancers of SMN2 splice variant expression. AID 1458. Potency, µM (doses to about 46.1 µM), for inactives: at the top dose activity change, positive = activation, actives largely listed as activators. 210,000 compounds, 2.8% hits. HEK293 SMN2-luciferase splicing reporter, luminescence, 30-36 h; further: % of control where 0% means no effect; nearly all actives have a fitted effect of over 55% in size
#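 HEK293 cells carry an SMN2 […]–luciferase reporter in which exon 7 inclusion puts luciferase in frame. Cells were plated 10-12 h before compound addition, then incubated 30-36 h at 37C. ONE-Glo luminescence was read; sodium butyrate at 4.5 mM final served as control.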
# Rab9 promoter act: activates the Rab9 promoter; Huh7 Rab9 promoter-luciferase reporter, luminescence, 24 h; 320,000 compounds, 2.8% hits; Potency, µM (top dose mostly 9.22 µM), inactives show at the highest dose activation, negative = inhibition, most hits filed as activators; AID 485297; further: % of control where 0% means no effect; nearly all actives have a fitted effect of over 60% in size
#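 Promoter activation is measured as luciferase luminescence in Huh7 cells stably transfected with a Rab9 promoter–luciferase construct, following 24 h compound exposure at 37 °C and 10 min reagent incubation at ambient temperature.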
# ELG1 genotox: genotoxicity induction in ELG1-luciferase HEK293T cells; HEK293T ELG1-luciferase reporter, luminescence, 16 h; 330,000 compounds, 1.3% hits; Potency, µM (series often up to 46 µM), for inactives: top-dose activity change, positive = activation, most hits filed as activators; further: % of control where 0% means no effect; nearly all actives have a fitted effect of over 60% in size
#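 HEK293T cells expressing luciferase-tagged ELG1 were exposed to compound or DMSO vehicle for 16 hr at 37 °C and 5% CO2. Luciferase activity was then measured with ONE-Glo after 30 min at room temperature.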
# FLuc counter: firefly luciferase modulation, counter-screen for miR-21 project; P08659; purified FLuc, Km substrates, luminescence inhibition; Potency, µM (doses to about 57.5 µM), for the others: at the highest dose activity change, negative = inhibition, actives largely listed as inhibitors; 360,000 compounds, 6.9% hits;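 further: plate controls were vehicle for no effect and reference inhibitor for full effect; nearly all actives have a fitted effect of over 55% in size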
# Target sequence (P08659 whole entry, looked up): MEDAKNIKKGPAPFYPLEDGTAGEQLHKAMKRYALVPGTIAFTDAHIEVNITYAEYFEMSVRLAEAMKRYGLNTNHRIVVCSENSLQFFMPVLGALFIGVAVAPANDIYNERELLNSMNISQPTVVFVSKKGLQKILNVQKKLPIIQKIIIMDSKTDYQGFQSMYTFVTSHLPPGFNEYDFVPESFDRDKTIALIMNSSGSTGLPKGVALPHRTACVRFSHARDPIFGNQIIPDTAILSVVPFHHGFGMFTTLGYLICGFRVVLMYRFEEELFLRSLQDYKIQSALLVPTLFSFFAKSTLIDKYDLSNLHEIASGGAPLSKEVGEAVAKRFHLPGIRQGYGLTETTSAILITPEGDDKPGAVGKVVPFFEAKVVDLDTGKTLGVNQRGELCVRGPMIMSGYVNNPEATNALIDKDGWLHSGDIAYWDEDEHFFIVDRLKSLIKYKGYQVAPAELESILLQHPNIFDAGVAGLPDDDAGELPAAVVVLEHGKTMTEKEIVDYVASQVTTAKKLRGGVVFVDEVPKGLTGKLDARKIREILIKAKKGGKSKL
#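 Purified P. pyralis luciferase, 10 nM final, with Km-level 10 uM D-luciferin and 10 uM ATP in 50 mM Tris acetate pH 7.5, 10 mM Mg acetate, 0.01% Tween-20, 0.05% BSA; 6-point qHTS titration about 60 µM downward; luminescence read.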
# Active calls of the source: *; ? = inconclusive; · = not tested or not shown; [ ] = another dose, or the depositor's remark. The list is not random: actives were taken first. Their share in the collection is about 7.4%. The call rests on the fitted dose curve; in most records, active means well fitted curve in the direction sought with a large enough effect; inconclusive means small, poorly fitted or top-dose-only effect, or another doubt; inactive means no such curve, though single readings can be large; an effect the other way counts as inactive or inconclusive. Potency means the concentration at half of the fitted maximal effect.
SMILES,NPC1 prom act,SMN2 splice enh,Rab9 promoter act,ELG1 genotox,FLuc counter
O=C(Nc1nc(-c2ccc(F)c(F)c2)cs1)C1=COCCO1,19.8%,·,?,4.1%,?
CCN(CC(=O)NCc1ccc(F)cc1)C(=O)c1ccc2c(c1)OCO2,0.6%,·,-4.4%,-0.2%,1.5%
COc1ccc(S(=O)(=O)N2CCC(C(=O)NC3CCCCC3)CC2)cc1OC,-3.0%,·,1.3%,2.7%,-0.7%
COc1ccc(Oc2ccc(C(F)(F)F)cc2N)cc1,17.1%,·,?,11.1%,16.9µM*
O=C(NCc1ccc(Cl)cc1)C(=O)c1cn(CC(=O)N2CCOCC2)c2ccccc12,-2.6%,·,-1.7%,5.7%,-16.8%
COc1cc(C)ccc1OCCOc1ccccc1Cl,?,4.7%,?,?,19µM*
Cc1c(NC(=O)c2ncn[nH]2)cccc1-c1nc2ccccc2s1,18.9%,8.4%,22.4%,1.4%,4.26µM*
Cc1ccc(C(=O)Nc2ccc3c(c2)OCO3)cc1NC(=O)c1ccco1,17.7%,?,?,9.8%,?
CCOC(=O)c1c(C)c(C(=O)Nc2ccc3c(c2)OCO3)c(C)n1C,4.9%,-28.5%,0.6%,2.2%,-13.4%
Cc1ccc(NC(=O)CN2CCN(C(=O)c3ccco3)CC2)cc1,-5.8%,·,-4.2%,0.0%,-2.1%
COc1ccc(CNC(=O)c2cccn2-c2nnc(N3CCCCC3)s2)c(OC)c1,·,·,·,·,-19.1%
COc1ccccc1C(CNC(=O)c1oc2ccccc2c1C)N1CCCC1 (configuration not stated),1.0%,·,-6.4%,-1.6%,23.9µM*
Cc1ccc(CN2CCc3nc(SCC(=O)Nc4cccc(C)c4C)[nH]c(=O)c3C2)cc1,·,·,·,·,0.6%
Cc1ccc2nc(-c3ccc(NC(=O)COC(=O)c4ccc([N+](=O)[O-])o4)cc3)sc2c1,0.398µM*,0.708µM*,0.447µM*,1.3µM*,1.35µM*
O=C(COC(=O)c1cc2ccccc2cc1O)c1ccccc1,0.4%,·,4.6%,?,26.9µM*
CCOC(=O)C1CCN(c2c(C(=O)c3ccc(OC)cc3)cnc3ccccc23)CC1,·,18.2%,·,·,2.3%
Oc1oc(-c2ccccc2)nc1/C=N/c1nccs1,2.1%,?,11.7%,2.1%,12µM*
Nc1c(-c2ccccc2)cnc2cc(-c3ccccc3)nn12,1.41µM*,4.47µM*,0.708µM*,2.59µM*,0.601µM*
CN(C)/C=N/c1c(C#N)cnn1-c1nc2ccccc2s1,0.112µM*,-10.3%,0.126µM*,12.6%,-8.1%
Cc1c([N+](=O)[O-])c(C(=O)Sc2ccc(Br)cc2)nn1C,3.2%,·,-10.3%,-9.8%,16.9µM*
CCOC(=O)c1[nH]c2ccc(OC)cc2c1C,?,4.0%,?,?,13.5µM*
CCOC(=O)NC(=S)Nc1ccc(OC)cc1,11.8%,14.1%,19.7%,14.7%,-15.1%
O=c1c(S(=O)(=O)c2cccc(Cl)c2)cn(Cc2ccccc2)c2cc(N3CCOCC3)c(F)cc12,·,·,·,·,-1.0%
COc1ccc(N2CCN(CCCNC(=O)c3ccc4nc(N5CCCCC5)sc4c3)CC2)cc1,·,0.794µM*,·,·,?
Cc1cccnc1NC(=O)c1ccc2c(c1)OCCO2,1.1%,·,?,16.4µM*,13.5µM*
SMILES,NPC1 prom act,SMN2 splice enh,Rab9 promoter act,ELG1 genotox,FLuc counter
O=C(Nc1cccc(-c2nc3cccnc3s2)c1)c1ccco1,16.1%,-0.8%,8.3%,1.4%,10.7µM*
CC1CCc2c(sc(NC(=O)Cn3nc(C(=O)O)c4ccccc4c3=O)c2C#N)C1 (configuration not stated),11.7%,·,-4.6%,5.4%,12µM*
O=C(Nc1nc2cc3c(cc2s1)OCO3)C1CCCCC1,1.78µM*,·,1.26µM*,?,4.78µM*
Cc1cc(/C=C2\SC(=S)N(C)C2=O)c(C)n1-c1cccc(O)c1,?,·,15.0%,?,1.07µM*
COC(=O)c1c(NC(=O)CCNCc2ccco2)sc2c1CCC2,-2.1%,·,-1.9%,-0.6%,-1.0%
Cc1ccc(-n2[nH]c(=O)c(-c3ccccn3)c2C)cc1,?,·,0.447µM*,?,0.301µM*
C/C(Cn1nnc([N+](=O)[O-])n1)=N\NC(=O)c1ccccc1O,-0.6%,·,-3.8%,-12.1%,10.7µM*
O=C(O)Cc1ccc2oc(-c3ccccn3)nc2c1,-7.8%,·,-5.5%[1.84 µM],11.8%,?
CCOC(=O)C1CCN(C(=O)c2ccc(S(=O)(=O)Nc3ccccc3Cl)cc2)CC1,-0.3%,·,-5.6%,-2.8%,0.5%
O=C(COC(=O)c1c(F)cccc1F)Nc1ccc2c(c1)OCO2,-1.4%,·,0.2%,1.8%,6.75µM*
Cc1nc2ccccc2oc1=O,·,10.4%,·,·,·
CC[n+]1c(/C=C/c2ccc(OC(C)=O)c(OC)c2)ccc2ccccc21,-22.6%,·,-13.0%,?,19µM*
CCc1nnc(NC(=O)c2ccc3c(=O)n4c(nc3c2)CCCCC4)s1,13.0%,·,26.6%,5.9%,26.9µM*
C[C@H]1CCC(=O)N(CCSc2ccc(Br)cc2)CC1,10.4%,·,?,10.1%,?
Cc1ccccc1NCc1nc2ccccc2n1C,1.41µM*,·,2µM*,4.11µM*,4.26µM*
CN1CCN(c2ccc(NC(=S)NC(=O)/C=C/c3ccco3)cc2)CC1,?,·,?,?,23.9µM*
N/C(=N\OC(=O)c1ccccc1)c1ccn[nH]1,2.24µM*,·,3.55µM*,10.3µM*,6.75µM*
O=C(N/N=C/c1ccoc1)c1ccccc1F,18.8%,·,18.2%,?,?
Cc1cccc(NC(=S)NC(C)(C)CC(C)(C)C)c1,-6.3%,-28.7%,-23.4%,-13.5%,-2.0%
Cc1cc(=O)oc2ccc(OCC(=O)NCc3ccco3)cc12,0.0%,6.4%,0.7%,-0.7%,0.8%
COc1ccc(Cl)cc1Nc1nc2ccc(C(=O)c3ccccc3)cc2n2cnnc12,·,·,·,·,-1.3%
Cc1cc(=O)[nH]c(N/N=C/c2ccc(C)o2)n1,-0.1%,-15.6%,-10.9%,4.8%,-5.3%
O=C(Nc1ncccc1O)c1ccc2c(c1)OCCO2,3.55µM*,·,2.51µM*,20.6µM*,15.1µM*
COc1ccc(-c2noc(-c3cc(-c4ccc(F)cc4)n[nH]3)n2)cc1,·,·,·,·,4.1%
Cc1ccc(C(=O)Nc2cc3c(oc2=O)CCCC3=O)cc1,?,27.3%,?,?,21.3µM*
COc1ccc(/C=N/Nc2cc(C)nc3ccccc23)cc1,13.0%,·,-1.8%,?,?
Cc1ccc(Nc2cc(C)nc(-c3ccccc3)n2)cc1,?,·,?,?,21.3µM*
CC(=O)Nc1ccc(SCC(=O)c2cc(C)n(Cc3cccs3)c2C)cc1,13.1%,-53.3%,?,?,16.9µM*
